From the supplement of paper PMC11732987, “Enantioselective OTUD7B fragment discovery through chemoproteomics screening and high-throughput optimisation” (Communications Chemistry, 2025)

Legend:
Experiment in all cases: log2 ratio of Biotin-Ahx-Ub-VS probe labelling (fragment/DMSO); higher = less target engagement (more negative = stronger competition), active = hit call of the paper (q ≤ 0.05, log2 ratio ≤ -1)
Details in all cases: compound concentration: 200 uM; treatment time: 3 h
[1] = target: USP34 (UniProt Q70CQ2)
Sequence of USP34 (Q70CQ2 whole entry, the tested form may be a part): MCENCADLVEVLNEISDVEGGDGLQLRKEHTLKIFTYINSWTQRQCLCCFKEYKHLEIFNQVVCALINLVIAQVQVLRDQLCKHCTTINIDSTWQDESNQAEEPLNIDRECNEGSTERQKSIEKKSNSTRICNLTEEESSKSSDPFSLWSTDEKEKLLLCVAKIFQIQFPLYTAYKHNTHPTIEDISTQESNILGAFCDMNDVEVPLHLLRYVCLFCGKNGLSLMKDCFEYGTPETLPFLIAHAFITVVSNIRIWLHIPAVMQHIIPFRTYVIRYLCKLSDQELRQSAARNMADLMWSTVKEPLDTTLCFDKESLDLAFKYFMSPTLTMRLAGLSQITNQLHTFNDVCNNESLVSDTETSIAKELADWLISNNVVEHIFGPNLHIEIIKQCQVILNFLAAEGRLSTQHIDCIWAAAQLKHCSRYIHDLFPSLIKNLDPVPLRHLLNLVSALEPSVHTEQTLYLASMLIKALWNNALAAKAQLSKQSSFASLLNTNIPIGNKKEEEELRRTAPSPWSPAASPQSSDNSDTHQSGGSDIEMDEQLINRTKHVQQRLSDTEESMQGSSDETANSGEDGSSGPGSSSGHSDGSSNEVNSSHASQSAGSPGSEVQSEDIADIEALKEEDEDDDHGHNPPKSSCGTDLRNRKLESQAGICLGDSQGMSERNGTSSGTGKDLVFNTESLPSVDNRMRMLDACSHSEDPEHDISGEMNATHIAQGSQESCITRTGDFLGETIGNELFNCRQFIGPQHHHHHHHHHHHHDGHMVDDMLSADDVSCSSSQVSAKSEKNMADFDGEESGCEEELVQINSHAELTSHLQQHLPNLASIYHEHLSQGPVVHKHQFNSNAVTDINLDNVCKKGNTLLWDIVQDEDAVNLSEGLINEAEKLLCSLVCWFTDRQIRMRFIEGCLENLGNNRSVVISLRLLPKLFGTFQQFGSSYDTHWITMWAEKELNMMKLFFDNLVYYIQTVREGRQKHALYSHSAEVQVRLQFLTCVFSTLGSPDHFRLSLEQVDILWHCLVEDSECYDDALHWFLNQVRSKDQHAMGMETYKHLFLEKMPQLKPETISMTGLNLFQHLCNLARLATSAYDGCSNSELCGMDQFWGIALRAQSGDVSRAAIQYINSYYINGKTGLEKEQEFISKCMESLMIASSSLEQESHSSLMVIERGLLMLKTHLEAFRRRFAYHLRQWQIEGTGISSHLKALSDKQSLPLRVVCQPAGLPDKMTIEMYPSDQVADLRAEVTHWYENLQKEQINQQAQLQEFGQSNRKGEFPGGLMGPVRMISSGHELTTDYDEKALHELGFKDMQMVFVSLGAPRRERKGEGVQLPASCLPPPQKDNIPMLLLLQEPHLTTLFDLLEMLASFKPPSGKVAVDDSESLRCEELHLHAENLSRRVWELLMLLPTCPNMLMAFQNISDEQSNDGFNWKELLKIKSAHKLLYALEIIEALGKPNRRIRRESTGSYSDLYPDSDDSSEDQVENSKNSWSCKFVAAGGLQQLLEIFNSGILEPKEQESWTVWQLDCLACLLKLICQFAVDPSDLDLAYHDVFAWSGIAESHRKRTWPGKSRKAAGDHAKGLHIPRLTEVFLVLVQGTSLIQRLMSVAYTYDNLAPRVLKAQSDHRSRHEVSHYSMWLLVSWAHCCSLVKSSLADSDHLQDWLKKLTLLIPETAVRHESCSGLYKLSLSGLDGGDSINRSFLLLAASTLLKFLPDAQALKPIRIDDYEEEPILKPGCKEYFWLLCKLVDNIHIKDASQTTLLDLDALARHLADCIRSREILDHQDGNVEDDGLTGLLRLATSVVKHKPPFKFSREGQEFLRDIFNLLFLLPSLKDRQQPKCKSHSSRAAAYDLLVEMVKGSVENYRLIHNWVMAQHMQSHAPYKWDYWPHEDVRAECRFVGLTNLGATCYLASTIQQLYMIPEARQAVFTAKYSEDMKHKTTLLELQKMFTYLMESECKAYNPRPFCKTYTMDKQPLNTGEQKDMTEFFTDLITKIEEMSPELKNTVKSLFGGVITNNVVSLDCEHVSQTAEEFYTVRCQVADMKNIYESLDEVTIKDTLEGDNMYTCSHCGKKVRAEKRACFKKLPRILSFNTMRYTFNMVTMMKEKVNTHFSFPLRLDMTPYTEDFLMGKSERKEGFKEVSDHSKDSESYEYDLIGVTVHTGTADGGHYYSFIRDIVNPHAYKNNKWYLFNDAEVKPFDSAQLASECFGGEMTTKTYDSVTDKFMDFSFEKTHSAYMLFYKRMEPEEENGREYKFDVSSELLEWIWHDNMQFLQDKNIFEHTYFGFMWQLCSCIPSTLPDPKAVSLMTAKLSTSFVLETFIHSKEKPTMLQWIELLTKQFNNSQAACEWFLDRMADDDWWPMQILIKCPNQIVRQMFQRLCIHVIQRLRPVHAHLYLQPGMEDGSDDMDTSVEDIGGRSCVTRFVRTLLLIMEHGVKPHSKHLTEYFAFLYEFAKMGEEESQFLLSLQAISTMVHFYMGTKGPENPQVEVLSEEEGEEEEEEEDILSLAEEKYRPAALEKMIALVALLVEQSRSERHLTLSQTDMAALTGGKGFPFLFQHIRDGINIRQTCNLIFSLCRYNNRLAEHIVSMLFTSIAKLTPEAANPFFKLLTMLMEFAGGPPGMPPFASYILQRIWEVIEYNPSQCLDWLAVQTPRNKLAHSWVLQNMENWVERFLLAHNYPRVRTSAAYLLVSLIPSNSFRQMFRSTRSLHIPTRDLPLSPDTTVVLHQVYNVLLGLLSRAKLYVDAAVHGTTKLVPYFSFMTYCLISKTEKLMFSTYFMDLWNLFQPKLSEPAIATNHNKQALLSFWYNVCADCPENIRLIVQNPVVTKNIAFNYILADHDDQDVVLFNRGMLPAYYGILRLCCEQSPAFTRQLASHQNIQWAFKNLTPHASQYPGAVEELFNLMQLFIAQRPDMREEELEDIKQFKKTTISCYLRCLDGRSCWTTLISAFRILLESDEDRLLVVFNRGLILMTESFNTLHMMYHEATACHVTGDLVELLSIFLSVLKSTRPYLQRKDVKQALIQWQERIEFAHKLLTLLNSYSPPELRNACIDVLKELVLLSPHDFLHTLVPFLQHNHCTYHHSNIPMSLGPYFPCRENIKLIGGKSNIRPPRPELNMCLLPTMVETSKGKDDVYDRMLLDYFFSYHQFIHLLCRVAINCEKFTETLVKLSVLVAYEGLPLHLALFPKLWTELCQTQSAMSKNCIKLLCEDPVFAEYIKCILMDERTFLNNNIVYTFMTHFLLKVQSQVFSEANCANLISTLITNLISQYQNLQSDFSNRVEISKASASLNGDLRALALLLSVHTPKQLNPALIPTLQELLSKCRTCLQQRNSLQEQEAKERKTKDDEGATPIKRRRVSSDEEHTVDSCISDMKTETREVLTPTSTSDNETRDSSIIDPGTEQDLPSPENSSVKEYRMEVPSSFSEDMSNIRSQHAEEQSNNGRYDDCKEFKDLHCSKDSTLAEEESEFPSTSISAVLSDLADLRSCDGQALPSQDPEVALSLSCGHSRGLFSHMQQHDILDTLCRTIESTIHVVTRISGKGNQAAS
How it was run: (§1)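 HEK293T lysate (495 µg per sample, in Tris/CHAPS/IGEPAL buffer with protease inhibitors) was exposed in triplicate for 3 h to fragment at 200 µM or to vehicle, then to Biotin-Ahx-Ub-VS at 0.5 µM final for 1 h. Labelled DUBs were enriched on NeutrAvidin, digested with LysC and trypsin, and analysed by diaPASEF LC-MS/MS. Spectronaut label-free quantities were normalised to the global median, and values are average log2 ratios of fragment over vehicle from an unpaired t-test. Only proteins with ≥2 unique peptides were used.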

[2] = target: T1, USP36 (UniProt Q9P275)
T1 sequence (whole entry): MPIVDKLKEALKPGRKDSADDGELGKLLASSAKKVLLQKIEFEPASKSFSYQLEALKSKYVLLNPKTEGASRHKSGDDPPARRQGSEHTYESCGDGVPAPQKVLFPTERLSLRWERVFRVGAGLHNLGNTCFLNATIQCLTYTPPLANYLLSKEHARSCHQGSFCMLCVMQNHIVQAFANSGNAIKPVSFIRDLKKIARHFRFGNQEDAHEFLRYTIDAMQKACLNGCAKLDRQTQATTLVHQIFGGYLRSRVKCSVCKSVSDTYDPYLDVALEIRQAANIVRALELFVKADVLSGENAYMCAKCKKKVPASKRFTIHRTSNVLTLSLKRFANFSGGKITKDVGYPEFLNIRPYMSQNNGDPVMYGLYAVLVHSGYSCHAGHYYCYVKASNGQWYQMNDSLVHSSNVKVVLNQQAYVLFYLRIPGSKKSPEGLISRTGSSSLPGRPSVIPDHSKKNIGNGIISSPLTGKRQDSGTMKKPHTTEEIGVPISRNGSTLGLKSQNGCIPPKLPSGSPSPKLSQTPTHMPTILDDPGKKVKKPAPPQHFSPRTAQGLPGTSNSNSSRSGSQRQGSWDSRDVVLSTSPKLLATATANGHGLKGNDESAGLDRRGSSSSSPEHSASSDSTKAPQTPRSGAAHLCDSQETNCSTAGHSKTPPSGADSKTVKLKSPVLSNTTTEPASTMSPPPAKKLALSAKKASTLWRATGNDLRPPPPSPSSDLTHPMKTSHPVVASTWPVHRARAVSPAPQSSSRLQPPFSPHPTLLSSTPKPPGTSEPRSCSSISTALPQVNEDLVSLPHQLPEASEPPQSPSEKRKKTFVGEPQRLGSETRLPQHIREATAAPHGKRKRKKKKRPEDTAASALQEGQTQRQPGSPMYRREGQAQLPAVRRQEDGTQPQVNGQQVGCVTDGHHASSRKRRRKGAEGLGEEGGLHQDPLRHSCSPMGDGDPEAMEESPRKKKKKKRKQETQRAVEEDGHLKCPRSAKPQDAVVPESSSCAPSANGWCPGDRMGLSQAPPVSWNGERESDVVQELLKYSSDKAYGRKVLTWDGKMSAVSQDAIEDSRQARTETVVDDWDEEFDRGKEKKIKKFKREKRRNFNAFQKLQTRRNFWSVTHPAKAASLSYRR
How it was run: as §1

[3] = target: T2, USP38 (UniProt Q8NB14)
T2 sequence (whole entry): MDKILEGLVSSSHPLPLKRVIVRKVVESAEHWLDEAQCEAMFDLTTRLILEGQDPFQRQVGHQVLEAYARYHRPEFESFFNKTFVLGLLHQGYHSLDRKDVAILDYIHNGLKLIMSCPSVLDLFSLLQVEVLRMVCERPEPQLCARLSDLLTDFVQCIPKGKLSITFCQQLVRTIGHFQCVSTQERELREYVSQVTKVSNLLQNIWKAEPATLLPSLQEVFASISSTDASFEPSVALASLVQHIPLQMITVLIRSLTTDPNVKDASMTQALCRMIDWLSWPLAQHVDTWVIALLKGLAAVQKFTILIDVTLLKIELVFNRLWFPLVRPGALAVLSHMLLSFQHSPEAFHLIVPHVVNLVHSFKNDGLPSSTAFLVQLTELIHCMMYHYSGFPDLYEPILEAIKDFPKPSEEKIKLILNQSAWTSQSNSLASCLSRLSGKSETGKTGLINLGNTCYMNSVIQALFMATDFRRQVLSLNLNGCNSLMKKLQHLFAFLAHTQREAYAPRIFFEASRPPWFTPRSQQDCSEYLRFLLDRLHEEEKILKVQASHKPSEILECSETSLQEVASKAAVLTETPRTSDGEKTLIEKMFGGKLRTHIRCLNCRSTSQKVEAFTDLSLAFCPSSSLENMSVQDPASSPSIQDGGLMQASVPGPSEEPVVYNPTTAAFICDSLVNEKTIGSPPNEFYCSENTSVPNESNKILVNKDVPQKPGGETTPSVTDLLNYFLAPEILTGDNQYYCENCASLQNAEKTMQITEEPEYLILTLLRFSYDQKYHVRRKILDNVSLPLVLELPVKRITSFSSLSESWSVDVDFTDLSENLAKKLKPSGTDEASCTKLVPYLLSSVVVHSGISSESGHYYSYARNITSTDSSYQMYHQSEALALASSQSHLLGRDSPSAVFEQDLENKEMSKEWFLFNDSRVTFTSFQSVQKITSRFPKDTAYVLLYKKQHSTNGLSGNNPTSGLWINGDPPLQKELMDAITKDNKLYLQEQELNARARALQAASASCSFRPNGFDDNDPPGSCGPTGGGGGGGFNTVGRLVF
How it was run: as §1

[4] = target: T3, USP39 (UniProt Q53GS9)
T3 sequence (whole entry): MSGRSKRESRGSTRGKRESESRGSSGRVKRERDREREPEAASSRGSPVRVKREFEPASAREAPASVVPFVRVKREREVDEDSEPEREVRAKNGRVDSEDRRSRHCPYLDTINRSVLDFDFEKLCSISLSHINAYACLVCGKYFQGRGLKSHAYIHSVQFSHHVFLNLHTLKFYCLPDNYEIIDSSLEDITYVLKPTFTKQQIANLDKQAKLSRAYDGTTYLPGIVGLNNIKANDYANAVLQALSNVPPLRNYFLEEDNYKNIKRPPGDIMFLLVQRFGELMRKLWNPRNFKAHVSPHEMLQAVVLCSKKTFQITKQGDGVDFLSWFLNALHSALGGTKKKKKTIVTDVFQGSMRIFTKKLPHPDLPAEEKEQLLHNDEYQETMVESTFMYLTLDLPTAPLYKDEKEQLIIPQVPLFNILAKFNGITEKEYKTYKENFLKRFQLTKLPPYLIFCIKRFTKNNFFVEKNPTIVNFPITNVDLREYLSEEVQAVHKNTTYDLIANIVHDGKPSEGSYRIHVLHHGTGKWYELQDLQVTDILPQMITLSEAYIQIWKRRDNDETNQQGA
How it was run: as §1

[5] = target: T4, USP4 (UniProt Q13107)
T4 sequence (whole entry): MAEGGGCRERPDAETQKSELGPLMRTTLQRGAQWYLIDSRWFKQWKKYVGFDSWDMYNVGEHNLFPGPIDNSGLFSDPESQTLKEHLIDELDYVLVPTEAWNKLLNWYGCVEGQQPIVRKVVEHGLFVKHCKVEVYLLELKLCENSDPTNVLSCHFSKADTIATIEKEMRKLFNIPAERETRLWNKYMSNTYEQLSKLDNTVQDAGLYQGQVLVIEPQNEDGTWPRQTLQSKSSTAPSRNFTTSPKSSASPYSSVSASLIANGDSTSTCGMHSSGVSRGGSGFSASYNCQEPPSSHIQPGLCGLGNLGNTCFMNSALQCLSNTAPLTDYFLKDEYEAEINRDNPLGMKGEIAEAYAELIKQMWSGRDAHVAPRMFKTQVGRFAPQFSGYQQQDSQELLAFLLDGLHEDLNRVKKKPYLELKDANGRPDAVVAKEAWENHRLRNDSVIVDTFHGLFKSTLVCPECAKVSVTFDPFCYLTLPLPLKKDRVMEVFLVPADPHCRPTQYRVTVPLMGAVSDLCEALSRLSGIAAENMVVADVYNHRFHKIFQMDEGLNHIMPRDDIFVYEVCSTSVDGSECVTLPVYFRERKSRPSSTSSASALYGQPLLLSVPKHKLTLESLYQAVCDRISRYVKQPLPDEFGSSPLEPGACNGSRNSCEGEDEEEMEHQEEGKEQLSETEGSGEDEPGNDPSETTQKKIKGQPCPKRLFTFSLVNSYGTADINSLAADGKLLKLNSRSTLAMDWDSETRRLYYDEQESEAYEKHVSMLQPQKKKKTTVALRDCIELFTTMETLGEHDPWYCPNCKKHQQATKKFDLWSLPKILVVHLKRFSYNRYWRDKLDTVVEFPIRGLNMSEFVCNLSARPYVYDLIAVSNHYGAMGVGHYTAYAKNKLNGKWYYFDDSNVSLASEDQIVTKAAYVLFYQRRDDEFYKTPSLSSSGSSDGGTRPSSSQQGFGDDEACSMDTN
How it was run: as §1

Measured: log2 ratio of Biotin-Ahx-Ub-VS probe labelling

CN(CCc1ncc(Br)cn1)C(=O)CCl.Cl
inactive: [1] -0.228 | [2] -0.122 | [3] -0.00939 | [4] 0.3 | [5] -0.0898
